High-throughput results as filed in PubChem BioAssay.
Only some compounds are listed: those with a hit (about 0.96% of all), similar ones and a draw of the others.
Phagocytosis inh: inhibitors of macrophage phagocytosis. inhibition, % at 5 µM. J774A.1 macrophage IgG-bead phagocytosis, imaging. 0.07% of 110,000 active;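 active = inhibition above the mean of the plate negative controls plus 5 SD, cut at about 13% in these data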;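 also: phagocytic index as fraction of beads internalized from green versus red external bead signal; plate controls were DMSO negative control for no effect and cytochalasin-D positive control for full effect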
TNAP act DEA: activates human TNAP at intermediate phosphate acceptor concentration; P05186; purified TNAP, CDP-star luminescence, 100 mM DEA, 30 min; hits give high values; scale: 0 levamisole-inhibited, 1 vehicle-only enzyme; activation factor at 20 µM; 64,000 tested, under 10 active; AID 813;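 active = activation factor of at least 2 at 20 µM, relative to controls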
Mac1 fbg enh: increases human CD11b/CD18 adhesion to fibrinogen; P05107+P11215; K562 CD11b/CD18 adhesion to fibrinogen, ATPlite luminescence; activation, % at 10 µM; 0.07% of 93,000 active; AID 1499;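 active = 10 µM primary screen giving 50% or more activity, confirmed by 40% or more on retest at that dose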
Target sequence (P05107 whole entry, looked up, other chains not shown): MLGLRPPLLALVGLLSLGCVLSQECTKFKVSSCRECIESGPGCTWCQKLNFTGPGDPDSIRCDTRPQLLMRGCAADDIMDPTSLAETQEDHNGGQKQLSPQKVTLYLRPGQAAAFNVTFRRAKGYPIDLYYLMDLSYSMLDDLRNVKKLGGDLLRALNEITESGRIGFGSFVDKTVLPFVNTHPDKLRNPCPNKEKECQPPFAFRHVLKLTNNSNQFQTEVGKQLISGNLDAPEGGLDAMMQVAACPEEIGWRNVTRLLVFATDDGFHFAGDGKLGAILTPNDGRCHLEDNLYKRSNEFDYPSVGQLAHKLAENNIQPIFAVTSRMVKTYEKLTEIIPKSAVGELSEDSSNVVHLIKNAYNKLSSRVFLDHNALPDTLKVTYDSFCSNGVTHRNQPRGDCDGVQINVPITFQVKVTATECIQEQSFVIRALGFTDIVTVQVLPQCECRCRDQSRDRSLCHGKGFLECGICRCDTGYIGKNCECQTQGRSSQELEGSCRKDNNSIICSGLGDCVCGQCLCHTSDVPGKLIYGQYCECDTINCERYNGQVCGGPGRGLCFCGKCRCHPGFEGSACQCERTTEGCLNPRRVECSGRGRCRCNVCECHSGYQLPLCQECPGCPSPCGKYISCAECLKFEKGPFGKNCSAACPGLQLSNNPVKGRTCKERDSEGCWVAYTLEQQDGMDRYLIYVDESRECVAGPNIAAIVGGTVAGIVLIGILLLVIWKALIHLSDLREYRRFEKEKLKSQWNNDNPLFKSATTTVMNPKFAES
Mac1 fbg inh: blocks human CD11b/CD18 adhesion to fibrinogen; K562 CD11b/CD18 adhesion to fibrinogen, ATPlite luminescence; Mn2+ added to activate the integrin; inhibition, % at 10 µM; 0.54% of 93,000 active;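 active = primary inhibition of 50% or more at 10 µM, then 40% or more on retest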
FAK blocker: FAK (human) kinase inhibition. biochemical FAK kinase activity assay. Q05397. inhibition, %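 (tested at 7 µM)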. 0.84% of 97,000 active; in the data active = inhibition above about 19%;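 also: 0% = DMSO and 100% = reference compound high control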
* marks the source's active call; other numbers are inactive results; nt = no result shown; [ ] = remark or other dose.

SMILES	Phagocytosis inh	TNAP act DEA	Mac1 fbg enh	Mac1 fbg inh	FAK blocker
Cc1sc2nc3c(C(=O)N4CCN(c5ncccn5)CC4)cccn3c(=O)c2c1C	nt	1	nt	nt	nt
C=CCn1c(NS(=O)(=O)c2ccccc2)c(S(=O)(=O)c2ccc(C)cc2)c2nc3ccccc3nc21	-12	nt	-10	96*	nt
c1ccc(-n2nnnc2-c2cnc(-c3ccncc3)nc2-c2cccs2)cc1	nt	nt	nt	nt	30*
Cc1cc(C(=O)Nc2sc3c(c2C#N)CCC(C(C)(C)C)C3)no1 (centres undefined)	0	0.9	-7	-23	-1
CN(C)c1nc(NCc2ccccc2)nc(N/N=C/c2ccc(Cl)cc2Cl)n1	nt	nt	nt	nt	-4
Cn1c(C(C#N)C(=O)c2sc3ccccc3c2Cl)nc2ccccc21 (centres undefined)	-1	0.9	0	12	-3
COc1ccc(/C=c2/sc3n(c2=O)C(c2ccccc2OC)C2=C(N=3)c3ccccc3CC2)cc1O (centres undefined)	0	nt	169*	-14	0
COC(=O)c1ccc(Oc2c(C)oc3c(CN4CCN(C)CC4)c(O)ccc3c2=O)cc1	1	0.9	-3	-5	0
COc1ccc2nc(C)cc(SCC(=O)O)c2c1	-1	1	-1	-11	7
CCCSc1nsc(NC(=O)C(c2ccccc2)c2ccccc2)n1	0	nt	-7	98*	0
N#CC1=C(N)NC(SCC(=O)Nc2ccc(Br)cc2)=C(C#N)C12CCCCC2	-1	nt	-9	83*	2
O=C(C[n+]1cccc(CNC(=O)c2ccc(OC(F)F)cc2)c1)Nc1cccc(C(F)(F)F)c1	-7	nt	nt	nt	nt
CC(=O)c1ccc(NC(=O)CN2C(=O)/C(=C/C(C)=C/c3ccccc3)SC2=S)cc1	-10	nt	nt	nt	nt
CNc1nc(SCC(=O)OC)nc(N2CCOCC2)n1	74*[artifact]	1	0	5	nt
Cc1c(CCC#N)c(N2CCN(C3CCCCC3)CC2)n2c(nc3ccccc32)c1C#N	nt	0.9	nt	nt	nt
O=C(O)CCN1C(=O)/C(=C/c2ccc(-c3nc4ccccc4s3)o2)SC1=S	-2	nt	86	64*	2
c1csc(CCNc2ncnc3sc4c(c23)CCC4)c1	0	0.9	-6	86*	nt
O=C(Nc1ccc(S(=O)(=O)N2CCOCC2)cc1)c1ccc(Cl)cc1	nt	1	nt	nt	nt
COc1ccc(N(C(=O)c2ccco2)C(C(=O)NC2CCCCC2)c2cccs2)cc1OC (centres undefined)	nt	nt	nt	nt	-1
CCCCNC(=O)c1ccc2nc(-c3ccco3)c(-c3ccco3)nc2c1	0	0	1	-6	nt
Cc1ccc(C(=O)Nc2nc(=O)n(C(=O)CC(C)C)s2)cc1	0	nt	-9	70	0
O=C(NCCc1c[nH]c2ccccc12)c1cccc(S(=O)(=O)Nc2ccccc2Cl)c1	0	nt	-5	56*	nt
CCn1c2ccccc2c2nc3cc(S(=O)(=O)N4CCOCC4)ccc3nc21	0	0.9	-4	57*	-2
O=C(CSc1nc2ccccc2o1)Nc1nc2ccccc2s1	0	0.9	83*	9	-6
O=C(Nc1ccc2c(c1)OCO2)NC1CCN(Cc2ccccc2)CC1	28*[artifact]	0.9	8	-26	3
SMILES	Phagocytosis inh	TNAP act DEA	Mac1 fbg enh	Mac1 fbg inh	FAK blocker
CN1CCN(C(=O)c2ccc(CSc3ccc(Cl)cc3)cc2)CC1	-6	nt	-2	76*	nt
O=S(=O)(Nc1cccnc1)c1ccc(Cl)cc1	3	nt	-5	-3	-4
CC(C)(C)C1CCc2c(sc(NC(=O)c3cc(C4CC4)on3)c2C#N)C1 (centres undefined)	0	0.8	-5	54*	-2
O=C(O)CCCCCn1c(O)c(C=C2N=c3ccccc3=N2)sc1=S	-6	nt	0	69*	nt
Cc1ccc(-c2nc(N/N=C/c3cccnc3)c3ccccc3n2)cc1	0	nt	-8	95*	1
COc1cc(/C=C/C(=O)OCC(=O)N2CCC(Cc3ccccc3)CC2)ccc1O	-5	nt	nt	nt	nt
CCCc1nnc(NC(=O)c2c(O)c3cccc4c3n(c2=O)CC4)s1	0	0.9	38	93*	nt
CCC(C(=O)Nc1cc(C(=O)Nc2cc(C)ccn2)ccc1Cl)c1ccccc1 (centres undefined)	-2	nt	nt	nt	nt
COc1ccc(-n2c(NC(=O)c3ccc(Br)o3)c(C#N)c3nc4ccccc4nc32)cc1	-2	nt	-11	90*	1
NC(=O)[C@H](Cc1cc2ccccc2s1)NC(=O)[C@@H]1CC2(CC(c3cccc(NC(=O)[C@@H]4CCC(=O)N4)c3)=NO2)CN1C(=O)/C=C/c1c(F)cccc1Cl (some centres undefined)	-1	nt	148*	1	-1
N=c1cc(C2(O)CCCCC2)n2c(nc3ccccc32)s1	-1	0.9	-4	59*	-1
Cc1ccc(NC(=O)/C(=C\c2ccccc2)NC(=O)/C=C/c2ccccc2)cc1	0	nt	-8	14	-2
O=C(Cn1c2ccccc2c(=O)c2ccccc21)N/N=C/c1ccc(N2CCCC2)c([N+](=O)[O-])c1	-6	nt	87	1	nt
COCCNS(=O)(=O)c1cccc2cccnc12	0	1	2	-19	nt
O=C(NC1CCCC1)C1C2C=CC(C2)C1C(=O)N1CCOCC1 (centres undefined)	1	0.9	-2	-5	-1
O=C(O)CC(C(=O)O)N1C(=O)/C(=C/c2ccc(-c3nc4ccccc4s3)o2)SC1=S (centres undefined)	-1	nt	2	-12	-1
CN(C(=O)c1cc(-n2cnnc2)ccc1Cl)c1ccccc1	-4	nt	nt	nt	nt
Cc1cccc(C(=O)NNC2=C(C(=O)C(F)(F)F)CCC2)c1O	-1	nt	-7	96*	-4
COc1ccc(CCN(C)Cc2ccc(OC)c(OCc3ccccc3)c2)cc1OC	-4	nt	-3	-2	5
COc1ccc(OC)c(CCNC(=O)Cn2sc3nc(C)cc(C)c3c2=O)c1	0	0.6	-7	52*	0
Cc1cc(C(=O)NNC(=S)NC(=O)/C=C/c2ccccc2Cl)n[nH]1	1	nt	1	65*	0
Cc1nc2c(C(=O)NCCC(C)C)c[nH]n2c(=O)c1Cc1ccccc1F	-1	nt	-9	81*	-3
O=C1c2cccc3c(Nc4ccccc4Cl)c([N+](=O)[O-])cc(c23)C(=O)N1CCO	-2	nt	-7	3	2
CCN(CC)CC(=O)Nc1cc(C)c2c(=O)oc3ccccc3c2n1	nt	1	nt	nt	nt
Cc1cccc(S(=O)(=O)C(C#N)c2nc3ccccc3nc2N2CCOCC2)c1 (centres undefined)	0	1	0	58*	-3
SMILES	Phagocytosis inh	TNAP act DEA	Mac1 fbg enh	Mac1 fbg inh	FAK blocker
c1nc(N2CCCCCC2)c2[nH]cnc2n1	0	1.1	-4	2	nt
O=C1NCC2=C1C(c1ccc(Br)cc1)Nc1ccccc1N2 (centres undefined)	nt	0.9	nt	nt	-3
COc1cc(NC(=O)CSc2ncnc3c2cnn3Cc2ccccc2)cc(OC)c1	3	nt	0	64*	0
c1cncc(Nc2nc(-c3ccncc3)cs2)c1	-1	1	3	-2	nt
C#CC(=O)N(c1cc(OC)ccc1OC)C(C(=O)NC1CCCC1)c1cccs1 (centres undefined)	73*	nt	3	10	5
Nc1nc(-c2ccco2)c(-c2ccco2)s1	0	0.9	1	-5	8
COCCn1c(C)cc(C2=NNC(=Nc3ccccc3)SC2)c1C	-4	nt	-3	39	9
